Screening results deposited in PubChem BioAssay by National Center for Advancing Translational Sciences (NCATS).
In the library only some 8% were active in any assay of this set; here they are far more common.
KB-3-1 cytotox – kills parental KB-3-1 adenocarcinoma cells; Potency, µM (titrated, usually from 46.1 µM), actives largely listed as cytotoxic; 1.4% of 400,000 active; KB-3-1 viability, CellTiter-Glo ATP luminescence, 72 h; AID 1347075; note: % is set by controls: 0 for no effect and ±100 for the full control effect; nearly all actives have a fitted effect of over 60% in size
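KB-3-1 parental drug-naive adenocarcinoma cells in DMEM/10% FBS, incubated 72 h at 37 C with pin-transferred compounds across a concentration series. Viability by CellTiter-Glo luminescence; concentration-response curves fitted after normalization.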
SW480 rereplic – induces DNA re-replication in SW480 colon adenocarcinoma cells. 1.8% of 340,000 active. Potency, µM (highest dose often 46.1 µM), for inactives: at the highest dose re-replication activation, actives largely listed as activators. SW480 DNA re-replication, Hoechst DNA content imaging, 48 h. AID 624297; note: % of control where 0% means no effect; nearly all actives have a fitted effect of over 55% in size
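First, 250 cells per well were seeded. Next, compound or vehicle (23 nL) was pinned in, plates sat 48 hr at 37 C. Finally Hoechst was added for 40 min before fluorescence scanning.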
KB-V1 MDR tox – kills drug-selected multidrug resistant KB-V1 cells | Potency, µM (highest dose often 46.1 µM), most hits filed as cytotoxic | 3.4% of 400,000 active | KB-V1 MDR cells viability, CellTiter-Glo, 72 h | AID 1347076; note: % is set by controls: 0 for no effect and ±100 for the full control effect; nearly all actives have a fitted effect of over 60% in size
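Potencies derive from concentration-effect curves fitted to normalized luminescence (CellTiter-Glo) of KB-V1 cells treated for 72 h at 37 degrees C in phenol-red-free DMEM containing 10% FBS.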
MCF10A rerep – DNA re-replication induction in MCF 10a cells. MCF 10A DNA re-replication, Hoechst nuclear intensity, 48 h. Potency, µM (top dose mostly 46.1 µM), without a hit: top-dose activity, positive = re-replication, hits mostly activators. AID 624296. 2.9% of 350,000 active; note: % of control where 0% means no effect; nearly all actives have a fitted effect of over 50% in size
HT1080NT lethal – kills 2HG-producing HT-1080-NT fibrosarcoma cells; HT-1080-NT fibrosarcoma viability, CellTiter-Glo ATP luminescence, 48 h; Potency, µM (titrated, usually from 46.1 µM), for inactives: top-dose activity, negative = less viability, actives largely listed as cytotoxic; 1.6% of 360,000 active; AID 686970;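 note: NT is the 2HG producing partner of a matched IDH1 knockdown line; 0% = DMSO-treated cells and -100% = media-only wells without cells; nearly all actives have a fitted effect of over 55% in size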
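Luminescent CellTiter-Glo readout after 48 hours of compound exposure at 37 degrees C defined viability of HT-1080-NT cells. Activity was normalized to DMSO wells and cell-free media wells; concentration-response curves were fitted and assigned curve classes.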
HT1080 IDH1KD tx – kills HT-1080 cells with IDH1 knockdown | 2% of 360,000 active | AID 686971 | Potency, µM (titrated, usually from 46.1 µM), without a hit: at the top dose activity, negative = toxicity, usual class: cytotoxic | HT-1080 IDH1 knockdown viability, ATP luminescence, 48 h;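 note: 0% = DMSO wells and -100% = cell-free medium wells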
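Using the IDH1-knockdown HT-1080 line run in the same batch and compound series as the NT line, viability after 48 h at 37 °C was determined by CellTiter-Glo luminescence and expressed as % activity.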
An asterisk follows results filed as active; i = inactive; u = inconclusive; x = no result shown; [ ] = dose if it differs, or a comment. Calls come from the whole dose curve; as a rule, active = well fitted curve in the direction sought with a large enough effect; inconclusive = small, poorly fitted or top-dose-only effect, or another doubt; inactive = no such curve, though single readings can be large; an effect the other way counts as inactive or inconclusive. Potency is the fitted concentration of half-maximal effect.

SMILES | KB-3-1 cytotox | SW480 rereplic | KB-V1 MDR tox | MCF10A rerep | HT1080NT lethal | HT1080 IDH1KD tx
CCN(CC)C(C)C(=O)Nc1c2c(cc3c1CCC3)CCC2 (stereo not given) | i | 0.8% | 9.2µM* | 7.1% | -0.2% | 1.2%
Cc1ccc(NC(=O)N2CCC3(CC2)Oc2ccccc2C(=O)N3Cc2ccc(F)cc2)cc1 | i | x | i | x | x | x
CCOC(=O)c1cccc(NC(=O)CSc2nnc(COc3ccccc3)n2CC)c1 | i | 1.0% | 11.6µM* | u | 5.0% | -4.7%
COc1ccc(/C=N/NC(=O)c2nn(C)cc2Br)cc1CSCc1ccco1 | x | -5.6% | x | 1.1% | 1.3% | 2.0%
COc1cc(/C=C/C(C)=NNc2ccccc2)ccc1O | i | u | i | 16.4µM* | u | u
CCOc1ccc(CN(C(=O)c2cc(=O)c3cc(Cl)ccc3o2)C2CCS(=O)(=O)C2)cc1 (stereo not given) | i | x | i | x | x | x
COCCCNC(=S)N1CCCN(c2nc3c(C)c(C)ccc3cc2C#N)CC1 | i | 6.5% | i | -3.8% | 6.6% | 8.3%
Cc1ccc(C)c(S(=O)(=O)C(C#N)c2nc3ccccc3nc2N2CCCC2)c1 (stereo not given) | i | -5.0% | i | 15.5% | 10.0% | 9.9%
CCc1nc2ccccc2c(=O)n1NC(=O)c1c(O)c2ccccc2n(CC)c1=O | u | 13.5% | 8.2µM* | 8.3% | -9.8% | 2.0%
COc1cccc(-n2c(SCC(=O)Nc3cc(C)on3)nc3ccccc3c2=O)c1 | i | 6.5% | i | -1.4% | 0.7% | -24.8%
Cc1ccc(C2=NN(C(=O)c3cccs3)C(c3ccccc3O)C2)cc1 (stereo not given) | i | u | i | 20.6µM* | 8.3% | 12.4%
CCC(=O)N1CCN(c2c(Cl)cccc2[N+](=O)[O-])CC1 | u | -2.3% | u | -10.3% | 2.0% | 0.4%
Cc1ccccc1CNCCCSc1nnnn1-c1ccccc1 | i | x | i | x | x | x
CN(C)CC(CCC(CN(C)C)C(O)(c1ccccc1)c1ccccc1)C(O)(c1ccccc1)c1ccccc1 (stereo not given) | u | u | u | 20.6µM* | -13.9% | u
Cc1ccsc1CNc1ncnc2ccc(-c3c(C)noc3C)cc12 | u | -0.9% | u | 5.8µM* | x | x
Cc1cc(C(=O)OCC(=O)N2CC(=O)Nc3ccccc32)c(C)n1-c1ccc(F)cc1 | u | -1.7% | 16.4µM* | 13.1% | -0.6% | -3.6%
O=C(Nc1nnc(-c2ccncc2)s1)Nc1cccc2ccccc12 | i | x | i | x | x | x
COc1ccc(N2CCN(Cc3cccn3-c3nnc(N4CCN(C5CCCCC5)CC4)s3)CC2)cc1 | i | x | i | x | x | x
CCOc1ccc(/C=C/C(O)=C2/C(=O)NC3(C)CC2c2ccccc2O3)cc1OC (stereo not given) | u | 9.2µM* | u | 8.2µM* | -24.0% | u
O=C(NCc1ccccc1)c1cccc(NC(=O)c2ccco2)c1 | 10.3µM* | -152.7% | 8.2µM* | u | u | 4.11µM*
COc1cc(NS(=O)(=O)c2ccc3[nH]c4c(c3c2)CCCC4)cc(OC)c1OC | 0.0651µM* | x | u | x | x | x
Oc1ccccc1/C=N/NC(=S)NC1CC2CC1C1C=CCC21 (stereo not given) | u | u | 20.6µM* | 20.6µM* | u | 8.2µM*
Cc1cc(N/N=C/c2ccncc2)nc2ccccc12 | u | -70.8% | 6.51µM* | -9.1% | 7.4% | -4.1%
CCOC(=O)c1cc(S(=O)(=O)Nc2c(C)cc(C)cc2C)[nH]n1 | i | x | i | x | x | x
CN(C)c1ccc(/C=N/N(CCO)C2=NS(=O)(=O)c3ccccc32)cc1 | i | -1.1% | i | 0.1% | 3.4% | -1.6%
SMILES | KB-3-1 cytotox | SW480 rereplic | KB-V1 MDR tox | MCF10A rerep | HT1080NT lethal | HT1080 IDH1KD tx
COc1cccc(Cn2c3ccc(NC(=O)CCc4ccc(F)cc4)cc3c(=O)n2C)c1 | 4.11µM* | x | u | x | u | 4.11µM*
COc1ccc(CNC(=O)CCSc2nc(-c3ccc4c(c3)OCO4)cc(C(F)(F)F)n2)cc1 | i | u | u | 20.6µM* | 5.1% | -4.9%
CC(C)C[C@H]1CNC(=S)N1C[C@H]1CCCN1C[C@H](Cc1ccc(O)cc1)N1C[C@H](Cc2ccc(O)cc2)N(CC2CCCCCC2)C1=S | u | x | u | x | 11.6µM* | 13µM*
CCCCNC(=O)Cn1cnc([N+](=O)[O-])n1 | i | 7.31µM* | u | 0.7% | -6.2% | -6.2%
Cc1ccc2nc(NC(=O)CSc3nccn3Cc3ccc(F)cc3)sc2c1 | i | x | u | x | x | x
COc1ccc(-c2cc(C(F)(F)F)nc(SCCC(=O)Nc3cccc(O)c3)n2)cc1 | i | x | u | x | x | x
CC1CCCN(C(=S)SCC(=O)c2cc(Br)cc(Br)c2O)C1 (stereo not given) | i | 24.2% | i | u | -15.6% | -27.4%
O=C(O)/C=C/C(=O)c1c(-c2ccccc2)[nH]c2ccccc12 | i | u | i | 20.6µM* | -3.3% | -1.3%
COc1ccc(CCNC(=O)c2cc(-c3ccco3)on2)cc1OC | 9.2µM* | 5.8µM* | 18.4µM* | -3.2% | -20.5% | -18.3%
CC(=O)CSc1nc(-c2ccccc2)[nH]c1S(=O)(=O)c1ccc(C)cc1 | i | x | i | x | x | x
COc1cc2c(cc1NC(=O)COC(=O)[C@@H](NC(=O)c1ccccc1F)C(C)C)oc1ccccc12 | i | -13.8% | 16.4µM* | -0.6% | 3.6% | 9.4%
CCn1c(N2CCN(C(=S)NC)CC2)nc2ccccc21 | i | -4.5% | i | 19.0% | 4.9% | -20.9%[9.24 µM]
Cc1ccc(C(=O)N2CCN(c3ccc(C(F)(F)F)cn3)CC2)o1 | u | -3.8% | 20.6µM* | 0.2% | -0.7% | 4.6%
O=S(=O)(NCC(c1ccco1)N1CCN(c2ccccc2)CC1)c1cc(F)ccc1F (stereo not given) | i | x | i | x | x | x
Cc1ccc(-n2ncc3c(N(C)Cc4ccccc4)ncnc32)cc1 | u | x | i | x | x | x
CN(CCCc1cnc[nH]1)C(=S)NCCCN(Cc1ccc(Cl)cc1)c1ccc(Br)cn1 | i | x | u | x | x | x
